PubChem BioAssay (NCI)
The panel holds about 79,000 compounds, 15% with a hit somewhere; the sample as a whole holds those more often. Values without a mark were called inactive. Rule as the data show it: active = growth inhibition above about 70%; inactive = the rest.

Experiment: NCI Yeast Anticancer Drug Screen. Data for the sgs1 mgt1 strain (AID 161);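 also: 0% = growth of cultures given vehicle only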
Conditions: S. cerevisiae sgs1 mgt1 strain, at 50.0 µM, active compounds read high
Procedure, shortened: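 Percent growth inhibition was derived by comparing compound-exposed mutant yeast with vehicle-exposed cultures. The strain carries alterations in DNA damage repair.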

Going from `CC=C(c1ccccc1)c1ccccc1` to `[O-][n+]1c2ccccc2nn1-c1ccccc1`, the growth inhibition rises from -13.7% to -2.65%.

Compared with `CC(=O)c1ccc2c(c1)-c1ccc(C(C)=O)cc1-2`, `CC(C)(N)COC(=O)c1ccc([N+](=O)[O-])cc1` is higher in growth inhibition: -14.4% for the first, 7.1% for the second.

Going from `N#Cc1n[nH]n(C2CCCCC2)c1=O` to `CC(C(=O)O)C1(O)CCCCC1` (configuration not stated), the growth inhibition rises from -13.3% to -8.4%.

Compared with `CCC(C1=CCCCC1)c1nc2c([nH]1)c(=O)n(C)c(=O)n2C` (configuration not stated), `CCOc1c(Cc2ccccc2)c(=O)n2c3ccccc3n3c(=O)n(C)c(=O)c1c23` is lower in growth inhibition: 23.6% for the first, -54.2% for the second.

First: CCCCNS(=O)(=O)c1ccccc1
Second: O=C(Nc1cccc2ccccc12)c1ccc(Cl)c(Cl)c1
The growth inhibition of the first is lower: -59.6% for the first, 52.8% for the second.

Compared with `CSc1ccc(NC(=O)NNP(=S)(Oc2ccc(C(C)(C)C)cc2)Oc2ccc(C(C)(C)C)cc2)cc1`, `COc1ccc(/C=C2/SC(=Nc3ccccc3)N(NC(=O)Cc3ccccc3)C2=O)c(OC)c1` is higher in growth inhibition: 0.5% for the first, 7.45% for the second.

Going from `C=CCOC(=O)NC(Cc1ccc(O)cc1)C(=O)O` (configuration not stated) to `C/C(CC(=O)Nc1ccc(C)c(C)c1)=N\NC(N)=O`, the growth inhibition falls from 4.5% to -0.7%.

Compared with `O=C(c1ccccc1)C(O)(c1ccccc1)C(c1ccccc1)c1ccccc1` (configuration not stated), `CC(=O)OC1COC(n2cnc3c(N)ncnc32)C(OC(C)=O)C1OC(C)=O` (configuration not stated) is lower in growth inhibition: 16.9% for the first, 2.3% for the second.

With `CCCCc1noc(N)c1SCC` the growth inhibition was 1.2%.
